Bioassay records (PubChem BioAssay)
Rows were chosen to be rich in hits. Some 4.1% of all compounds tested hit in one or more screens of this group.
hgDAF12 agonist = agonists of H. glycines DAF-12 nuclear receptor. HEK293 GAL4-hgDAF12 UAS-luciferase reporter, agonist luminescence; normalized to butyrate control. activation, % at 6.8 µM. 1.8% of 370,000 active;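 active = activation above a cutoff set at the mean of all screened compounds plus 3 SD, cut at about 10% in these data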
hcDAF12 agonist = activates DAF-12 receptor from parasite H. contortus | HEK293 hcDAF-12 lit1-tk-luc reporter, luminescence; 0% DMSO, 100% Δ7-dafachronic acid | activation, % at 6.8 µM | 1.4% of 370,000 active;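 active = activation above the mean of all tested compounds plus 3 SD, cut at about 5.5% in these data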
DAX1 inh-1 = NR0B1 (DAX1) inhibition; HEK293 Gal4-DAX1 luciferase reporter, luminescence; P51843; inhibition, % at 6.75 µM; 0.99% of 340,000 active;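 active = inhibition above the mean over all tested compounds plus 3 SD, cut at about 4.2% in these data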;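 note: inhibition shows as a rise in luminescence from relieved DAX1 repression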
Target sequence (P51843 207-470 limits assumed): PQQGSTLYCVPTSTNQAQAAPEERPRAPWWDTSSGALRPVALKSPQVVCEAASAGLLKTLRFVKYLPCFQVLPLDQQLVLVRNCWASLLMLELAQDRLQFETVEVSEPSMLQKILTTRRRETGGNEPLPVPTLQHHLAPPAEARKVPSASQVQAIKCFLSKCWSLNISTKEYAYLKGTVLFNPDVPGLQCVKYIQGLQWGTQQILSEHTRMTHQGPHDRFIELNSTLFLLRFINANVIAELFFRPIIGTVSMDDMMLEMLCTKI
ssDAF12 agonist = activates DAF-12 receptor from parasite S. stercoralis. activation, % at 6.8 µM. 1% of 370,000 active. HEK293 ssDAF-12/GRIP1 lit1-tk-luc reporter, luminescence; % of 3 µM dafachronic acid response;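 active = activation above the mean over all tested compounds plus 3 SD, cut at about 0.9% in these data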
DAX1 inh-2 = inhibitors of DAX1 repression of SF-1 activated StAR promoter; HEK293T StAR-luciferase reporter, SF-1/DAX-1 repression relief; inhibition, % at 6.8 µM; 1.1% of 370,000 active; AID 652010;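 active = inhibition above the mean over all tested compounds plus 3 SD, cut at about 3.6% in these data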;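 note: higher inhibition means more luminescence from relief of DAX-1 repression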
Hits are given with their value; i = inactive; nt = no result shown.

SMILES	hgDAF12 agonist	hcDAF12 agonist	DAX1 inh-1	ssDAF12 agonist	DAX1 inh-2
O=C(NC1CCCCN(Cc2cccc(C(F)(F)F)c2)C1=O)c1c(F)cccc1F (stereo unspecified)	i	i	nt	i	i
CC1=CC(c2ccccc2)n2nnnc2N1 (stereo unspecified)	i	i	11	i	i
Cc1cccnc1NC(=O)C(C)N1C(=O)c2ccccc2C1=O (stereo unspecified)	i	i	7.5	i	i
CCOC(=O)[C@H](Cc1ccccc1)NC(=O)[C@H]1C[C@@]2(N3CCCCC3)c3ccccc3N(C(=O)OC(C)(C)C)[C@H]2N1C(=O)OC(C)(C)C	i	i	nt	i	i
C#Cc1cccc(NC(=O)c2ccc(Cl)cc2Cl)c1	12	i	i	i	i
COc1ccc(C(NC(=O)C2CCN(CCCOc3ccccc3)CC2)c2cccs2)cc1 (stereo unspecified)	i	i	nt	i	i
O=C(c1ccccc1C(F)(F)F)N1CCC(Oc2cccnc2)CC1	i	i	nt	i	i
CCN(CC)c1ccc(N=C2C=CC(=O)C=C2NC(C)=O)cc1	i	i	nt	i	3.9
COc1ccc(OC)c(-c2nc(C(=O)NCCCN3CCOCC3)cc3c2[nH]c2ccccc23)c1	i	i	i	1.0	i
Cc1cccc(NC(=O)CSc2nc3ccccc3o2)c1	13	i	i	i	i
C/C(CC(=O)Nc1ccc(F)cc1)=N\NC(=O)c1ccccn1	11.0	i	i	i	i
COc1ccc(-c2csc(N)n2)cc1F	i	i	4.8	i	i
O=C(N[C@H](C(=O)N1CCC[C@H]1C(=O)NCCc1ccccc1Cl)C1CCCCC1)c1ccccc1	i	i	nt	i	i
Cc1ccc(-n2ncc(C(=O)NC3CC3)c2C2CCN(C(=O)OC(C)(C)C)CC2)cc1	i	i	i	i	i
Cc1nc(N2CCOCC2)nc(N2CCCCC2C)c1[N+](=O)[O-] (stereo unspecified)	i	i	5.5	i	i
COc1cc(/C=N/Nc2cccc3cccnc23)cc(OC)c1O	13	i	i	i	i
Cc1ccnc(NS(=O)(=O)c2ccc(N3C(=O)Nc4ccccc4N3O)cc2)c1	i	i	i	i	i
O=C1/C(=C\c2cccnc2)CCc2ccccc21	12	i	i	i	i
CC(Cc1ccco1)NC(=O)c1cccc(S(=O)(=O)N(C)C)c1 (stereo unspecified)	12.3	i	i	i	i
COC(=O)C(Cc1ccccc1)NC(=O)c1cccc(S(=O)(=O)N(C)C)c1 (stereo unspecified)	i	i	4.4	i	i
Cc1cc(C)n(-c2nc3ccccc3nc2Nc2ccc3[nH]c(=O)[nH]c3c2)n1	i	i	i	i	i
O=[N+]([O-])c1cccc(/C=N/n2cnnc2)c1	i	i	6.3	i	i
C=CCn1c(SCC(=O)Nc2ccc(Br)cc2)nc(O)cc1=O	i	i	i	i	i
Cc1cccc(-n2ncc3c(Nc4ccc(F)cc4)ncnc32)c1	i	i	i	i	i
O=C(Nc1cccc(C(F)(F)F)c1)O[C@@H]1CC[C@@]23CCCN2C(=O)CCC[C@H]3C1	i	i	nt	i	nt
SMILES	hgDAF12 agonist	hcDAF12 agonist	DAX1 inh-1	ssDAF12 agonist	DAX1 inh-2
COc1ccc(C(=O)OCC(=O)c2c[nH]c3ccccc23)cc1OC	i	i	i	i	i
CC1CCC2(CCC(=O)N2C[C@@H](O)c2ccccc2)CC1 (stereo partly specified)	i	i	nt	i	nt
CCOC(=O)Nc1ccc2c(C)cc(=O)oc2c1	11	i	i	i	i
CCN(CC)CCNC(=O)CNC(=O)c1nn(-c2ccc(OC)c(OC)c2)c(=O)c2ccccc12	i	i	4.9	i	i
CC1(c2ccc(OC(F)F)cc2)NC(=O)N(CC(=O)Nc2ccccc2)C1=O (stereo unspecified)	i	i	i	i	i
O=C(O)c1ccc(Nc2nc3c(s2)CCCC3)cc1	i	i	i	i	i
O=C(Nc1c(C(=O)O)[nH]c2ccccc12)NC1CCCCC1	i	i	i	1.2	i
CN(C)c1ccc(S(=O)(=O)NCC(=O)N2CCN(S(=O)(=O)c3cccc(F)c3)CC2)cc1[N+](=O)[O-]	i	i	i	i	i
O=S(=O)(NCc1ccccc1)NCc1cccc(C(F)(F)F)c1	i	i	4.7	i	i
CCCNC(=O)c1cc(C2CCCN(S(=O)(=O)c3cccs3)C2)on1 (stereo unspecified)	i	i	nt	1.1	i
O=C(O)c1cccc(S(=O)(=O)Nc2ccccc2Oc2ccccc2)c1	i	i	i	i	i
C[C@H]1[C@H](N)CC[C@@]23CCCN2C(=O)CCC[C@@H]13	i	i	nt	i	nt
O=c1cc(CN2CCN(c3ccccn3)CC2)nc2sccn12	i	5.7	i	i	i
Cc1cccc(-c2nnc(NC(=O)c3cccs3)s2)c1	i	i	4.3	i	i
OC(c1ccccc1)(c1ccccc1)C1CCN(CCCNc2ccccc2Br)CC1	i	i	nt	i	i
CCN(CC)c1ccc(/C=N/NC(=O)c2ccoc2C)c(O)c1	12	i	i	i	i
COc1cccc(C(=O)Nc2nnc(-c3cccs3)s2)c1	11	i	i	i	i
COc1cccc2c1C(=O)c1c(O)c3c(c(O)c1C2=O)C[C@@](O)(C(=O)CO)C[C@@H]3O[C@H]1C[C@H](N)[C@H](O)[C@H](C)O1	i	i	i	2.2	i
Cc1ccc(S(=O)(=O)Nc2nc(C)cc(NCCN)n2)cc1	i	i	4.7	i	i
COc1ccc(C(C(=O)N(C)C2CCCC2)N(Cc2ccc(F)cc2)C(=O)c2csc3ccc(Cl)cc23)cc1OC (stereo unspecified)	i	i	nt	i	i
Oc1cccc(C=NCc2ccccc2)c1O	i	i	i	i	i
Cc1cccc(N2CCN(c3nnc(C(F)(F)F)s3)CC2)c1	i	i	i	i	i
COC(=O)c1cn(NC(=O)Cc2cccc(OC)c2)c(=O)c2ccccc12	i	i	4.2	i	i
COC(=O)[C@@H]1Cc2c([nH]c3ccccc23)C2CCC(=O)N21 (stereo partly specified)	i	i	i	i	i
C=CCN1[C@@H](C)COc2cc(F)ccc2S1(=O)=O	i	i	nt	i	i
SMILES	hgDAF12 agonist	hcDAF12 agonist	DAX1 inh-1	ssDAF12 agonist	DAX1 inh-2
CN(Cc1ccc(F)cc1)C(=O)c1cccc2c1C(=O)N(Cc1cccnc1)C2	i	i	nt	i	i
O=c1c2ccccc2n(Cc2ccno2)n1[C@@H](Cc1ccccc1)Cn1cc(-c2ccc(-c3ccccc3)cc2)nn1	i	i	nt	i	i
COc1cccc(CN2CC(C(=O)N3CCN(C(C)C)CC3)CCC2=O)c1 (stereo unspecified)	i	i	4.6	i	i
COC(=O)c1ccc(/C=C/c2ccc3cccc(OC(C)=O)c3n2)cc1	12	i	i	i	i
Cc1ccc(Cc2nc(-c3ccccn3)no2)cc1	13	i	i	i	i
O=C(NNC1=C(C(=O)C(F)(F)F)CCC1)c1ccccc1O	i	5.6	i	1.0	i
CC(Oc1ccc2c3c(c(=O)oc2c1)CCCC3)C(=O)NCC1CCC(C(=O)O)CC1 (stereo unspecified)	i	i	i	i	i
S=c1[nH]nc(-c2n[nH]c3c2CCC3)n1N=Cc1cccs1	i	i	nt	i	i
COc1ccc(OC)c(S(=O)(=O)N2CCC(C(=O)N3CCN(c4ccc(F)cc4)CC3)CC2)c1	i	i	i	i	i
O=C(CN(CC(=O)N1CCOCC1)S(=O)(=O)c1ccc(Br)s1)N1CCOCC1	i	i	6.8	i	i
O=C(C1CCN(c2ncnc3c2sc2cccc(F)c23)CC1)N1CCN(Cc2ccc(F)cc2)CC1	i	i	nt	i	i
